Reference: PubChem BioAssay (NCI)
Values joined by “and” are separate entries in the source; they are usually repeats but may differ in a detail not shown here. Identical values can stand only once. About 79,000 compounds went through this panel and 15% of them were active in at least one assay; those are over-represented in the sample as a whole. Where a structure was tested more than once in an assay, its records may differ in their call. Active and inactive are the calls of the source. No stated cut-off is given here; in the data, active means growth inhibition above about 70%; inactive means the rest.

How the values were obtained:
[1] = NCI Yeast Anticancer Drug Screen. Data for the rad52 strain (AID 147);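 further: 0% = growth of vehicle-treated control cultures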; conditions: S. cerevisiae rad52 mutant growth inhibition, stronger effect = higher value
How it was run: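 Vehicle-treated cultures served as the reference for growth inhibition of compound-exposed yeast bearing a DNA repair mutation.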

[2] = NCI Yeast Anticancer Drug Screen. Data for the wt1 strain (AID 149);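 further: 0% = growth of vehicle-treated wt1 cultures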; conditions: S. cerevisiae wt1 strain (SPY 50644) growth inhibition, stronger effect = higher value
How it was run: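 Each compound is tested on wt1 yeast and the loss of growth versus vehicle gives the inhibition value.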

[3] = NCI Yeast Anticancer Drug Screen. Data for the rad50EPP+ strain (AID 151);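 further: 0% = growth of vehicle-treated control cultures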; conditions: S. cerevisiae rad50 mutant strain, stronger effect = higher value
How it was run: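 In this screen, rad50EPP+ yeast were exposed to compounds. Growth inhibition was scored against vehicle-treated controls.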

[4] = NCI Yeast Anticancer Drug Screen. Data for the mgt1 strain (AID 153); conditions: S. cerevisiae mgt1 mutant growth inhibition, stronger effect = higher value
How it was run: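 mgt1 strain exposed; growth vs vehicle control recorded as inhibition.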

[5] = NCI Yeast Anticancer Drug Screen. Data for the rad50 strain (AID 155);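 further: 0% = growth of vehicle-only cultures of the same strain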; conditions: S. cerevisiae rad50 strain growth inhibition, stronger effect = higher value
How it was run: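 Vehicle-treated cultures provide the reference for the growth inhibition reported for compound-exposed, repair-deficient yeast.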

[6] = NCI Yeast Anticancer Drug Screen. Data for the mec2-1 strain (AID 157); conditions: S. cerevisiae mec2-1 strain, stronger effect = higher value
How it was run: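 Vehicle-treated cultures served as reference for growth inhibition of compound-exposed mec2-1 yeast.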

[7] = NCI Yeast Anticancer Drug Screen. Data for the rad14 strain (AID 159);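 further: 0% = growth of vehicle-treated control cultures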; conditions: S. cerevisiae rad14 strain growth inhibition, stronger effect = higher value
How it was run: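 Inhibition of growth is reported for a repair-deficient yeast mutant following compound treatment, calculated relative to cultures that received vehicle.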

[8] = NCI Yeast Anticancer Drug Screen. Data for the sgs1 mgt1 strain (AID 161);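 further: 0% = growth of cultures given vehicle only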; conditions: S. cerevisiae sgs1 mgt1 strain, stronger effect = higher value
How it was run: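 Test agents were incubated with a DNA-repair-mutant yeast strain. Growth was then read and compared against vehicle-treated controls.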

[9] = NCI Yeast Anticancer Drug Screen. Data for the CLN2oe strain (AID 163);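 further: 0% = growth of vehicle-only control cultures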; conditions: S. cerevisiae CLN2oe strain, stronger effect = higher value
How it was run: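 Inhibition relative to vehicle-treated yeast is reported. Cells: strain with genetic alteration in cell-cycle control, grown with compound.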

[10] = NCI Yeast Anticancer Drug Screen. Data for the cln2 rad14 strain (AID 165);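 further: 0% = growth equal to vehicle treated cultures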; conditions: S. cerevisiae cln2 rad14 strain, stronger effect = higher value
How it was run: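 Each compound was tested on cln2 rad14 yeast. Inhibition of growth was calculated against vehicle-exposed controls.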

[11] = NCI Yeast Anticancer Drug Screen. Data for the bub3 strain (AID 167); conditions: S. cerevisiae bub3 mutant strain, stronger effect = higher value
How it was run: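 Mutant yeast screening strain plus compound; vehicle-treated cultures serve as the 0% inhibition reference.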

[12] = NCI Yeast Anticancer Drug Screen. Data for the wt2 strain (AID 169); conditions: S. cerevisiae wt2 strain growth inhibition, stronger effect = higher value
How it was run: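 Inhibition of yeast growth was determined after compound treatment, normalised to controls receiving only vehicle.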

[13] = NCI Yeast Anticancer Drug Screen. Data for the mlh1 strain (AID 171);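 further: 0% = growth of vehicle-treated control cultures of the same strain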; conditions: S. cerevisiae mlh1 strain growth inhibition, stronger effect = higher value
How it was run: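 Vehicle-normalised growth inhibition of a repair- or checkpoint-altered yeast strain following compound treatment.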

[14] = NCI Yeast Anticancer Drug Screen. Data for the sgs1 strain (AID 173);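 further: 0% = growth of vehicle-only control cultures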; conditions: S. cerevisiae sgs1 mutant, stronger effect = higher value
How it was run: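 Screen format: yeast with repair or checkpoint alterations, compound exposure, growth read relative to vehicle.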

[15] = NCI Yeast Anticancer Drug Screen. Data for the mlh1 rad18 strain (AID 175); conditions: S. cerevisiae mlh1 rad18 strain growth inhibition, stronger effect = higher value
How it was run: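 Vehicle-treated cultures served as the reference for growth inhibition in a yeast strain carrying DNA damage repair alterations exposed to each compound.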

[16] = NCI Yeast Anticancer Drug Screen. Data for the rad18 strain (AID 177); conditions: S. cerevisiae rad18 mutant growth inhibition, stronger effect = higher value
How it was run: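 Test articles were incubated with altered yeast defective in DNA damage repair. Results are given as inhibition of growth versus vehicle.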

[17] = at 5.0 µM (retest, dose inferred, filed as 0.5)
[18] = at 50.0 µM (retest, dose inferred, filed as 5.0)

Measured: growth inhibition

O=C(NCCCl)Sc1ccc(Cl)cc1
inactive: [1]; at 1.2 µM 3% | [1]; at 3.7 µM 7% | [1]; at 11.0 µM 10% | [1]; at 33.0 µM 55% | [2]; at 1.2 µM -3% | [2]; at 3.7 µM -3% | [2]; at 11.0 µM 0% | [2]; at 33.0 µM 21% | [3]; at 1.2 µM 3% | [3]; at 3.7 µM 7% | [3]; at 11.0 µM 22% | [3]; at 33.0 µM 56% | [4]; at 1.2 µM 1% | [4]; at 3.7 µM -2% | [4]; at 11.0 µM -2% | [4]; at 33.0 µM 30% | [5]; at 1.2 µM 4% | [5]; at 3.7 µM -7% | [5]; [17] -166% | [5]; at 11.0 µM 7% | [5]; at 33.0 µM 55% | [6]; at 1.2 µM 1% | [6]; at 3.7 µM 1% | [6]; [17] -52% | [6]; at 11.0 µM -10% | [6]; at 33.0 µM 13% | [7]; at 1.2 µM -1% | [7]; at 3.7 µM -7% | [7]; at 11.0 µM 2% | [7]; at 33.0 µM 33% | [8]; [17] -65% | [8]; [18] 53% | [9]; at 1.2 µM -1% | [9]; at 3.7 µM -2% | [9]; at 11.0 µM -2% | [9]; at 33.0 µM 9% | [9]; at 100.0 µM 60% | [10]; [17] -67% | [10]; [18] 8% | [10]; at 50.0 µM 42.8% | [11]; at 1.2 µM 2% | [11]; at 3.7 µM 0% | [11]; [17] -71% | [11]; at 11.0 µM 1% | [11]; at 33.0 µM 29% | [12]; at 1.2 µM 1% | [12]; at 3.7 µM 0% | [12]; at 11.0 µM 0% | [12]; at 33.0 µM 30% | [13]; at 1.2 µM -5% | [13]; at 3.7 µM 1% | [13]; at 11.0 µM 2% | [13]; at 33.0 µM 19% | [14]; at 1.2 µM 0% | [14]; at 3.7 µM 13% | [14]; at 11.0 µM 22% | [14]; at 33.0 µM 60% | [15]; [17] -141% | [16]; at 1.2 µM 0% | [16]; at 3.7 µM 3% | [16]; at 11.0 µM 5% | [16]; at 33.0 µM 44%
active: [1]; at 100.0 µM 99% | [2]; at 100.0 µM 80% | [3]; at 100.0 µM 90% | [4]; at 100.0 µM 71% | [5]; [18] 85% | [5]; at 50.0 µM 95.2% | [5]; at 100.0 µM 98% | [6]; [18] 82% | [6]; at 50.0 µM 99.3% | [6]; at 100.0 µM 85% | [7]; at 100.0 µM 75% | [8]; at 50.0 µM 84.5% | [11]; [18] 84% | [11]; at 50.0 µM 96.2% | [11]; at 100.0 µM 91% | [12]; at 100.0 µM 92% | [13]; at 100.0 µM 93% | [14]; at 100.0 µM 90% | [15]; [18] 84% | [15]; at 50.0 µM 97.8% | [16]; at 100.0 µM 93%

Nc1ccn(C2OC(COP(=O)(O)O)C(O)C2O)c(=O)n1 (stereo unspecified)
87.4% (active) and 16.2% (inactive): [8]; at 50.0 µM
active: [3]; at 100.0 µM 72% | [8]; [18] 75% | [14]; at 33.0 µM 82% | [14]; at 100.0 µM 86%
inactive: [1]; at 1.2 µM -1% | [1]; at 3.7 µM 0% | [1]; at 11.0 µM 3% | [1]; at 33.0 µM 5% | [1]; at 100.0 µM 6% | [2]; at 1.2 µM -11% | [2]; at 3.7 µM 1% | [2]; at 11.0 µM 2% | [2]; at 33.0 µM 0% | [2]; at 100.0 µM 1% | [3]; at 1.2 µM -5% | [3]; at 3.7 µM -2% | [3]; at 11.0 µM 8% | [3]; at 33.0 µM 37% | [4]; at 1.2 µM 2% | [4]; at 3.7 µM 4% | [4]; at 11.0 µM 2% | [4]; at 33.0 µM 3% | [4]; at 100.0 µM 14% | [5]; at 1.2 µM 0% | [5]; at 3.7 µM 9% | [5]; [17] 38% | [5]; at 11.0 µM 11% | [5]; at 33.0 µM 33% | [5]; [18] 42% | [5]; at 100.0 µM 52% | [6]; at 1.2 µM 0% | [6]; at 3.7 µM 5% | [6]; [17] 3% | [6]; at 11.0 µM 8% | [6]; at 33.0 µM 11% | [6]; [18] 19% | [6]; at 50.0 µM -9.35% and -12.8% | [6]; at 100.0 µM -3% | [7]; at 1.2 µM -1% | [7]; at 3.7 µM 6% | [7]; at 11.0 µM 4% | [7]; at 33.0 µM 5% | [7]; at 100.0 µM 7% | [8]; [17] 47% | [9]; at 1.2 µM -4% | [9]; at 3.7 µM -2% | [9]; at 11.0 µM -6% | [9]; at 33.0 µM -15% | [9]; at 100.0 µM -5% | [10]; [17] -4% | [10]; [18] -10% | [10]; at 50.0 µM -40.1% and -51.6% | [11]; at 1.2 µM -2% | [11]; at 3.7 µM -6% | [11]; [17] -5% | [11]; at 11.0 µM -5% | [11]; at 33.0 µM -12% | [11]; [18] -4% | [11]; at 50.0 µM -32.9% and 0.5% | [11]; at 100.0 µM -10% | [12]; at 1.2 µM -1% | [12]; at 3.7 µM -1% | [12]; at 11.0 µM -1% | [12]; at 33.0 µM 1% | [12]; at 100.0 µM 12% | [13]; at 1.2 µM 1% | [13]; at 3.7 µM 8% | [13]; at 11.0 µM 0% | [13]; at 33.0 µM 7% | [13]; at 100.0 µM 26% | [14]; at 1.2 µM 21% | [14]; at 3.7 µM 43% | [14]; at 11.0 µM 68% | [15]; [17] 13% | [15]; [18] -5% | [15]; at 50.0 µM 21.4% and -23.4% | [16]; at 1.2 µM -1% | [16]; at 3.7 µM -4% | [16]; at 11.0 µM -8% | [16]; at 33.0 µM -15% | [16]; at 100.0 µM -22%
78.3% (active) and -3% (inactive): [5]; at 50.0 µM
